Results: PMC7819943, “Rice protein-binding microarrays: a tool to detect cis-acting elements near promoter regions in rice”
Whole data set: some 35,000 sequences, median “fluorescence intensity (a.u.)” near 10,000, cut for the highest 2% near 52,000. The list comes from a sample in which the highest values are over-represented; it also holds similar and randomly drawn sequences.

Target: T1, OsWOX13 (Oryza sativa, UniProt Q5QMM3 1-267)
T1 sequence: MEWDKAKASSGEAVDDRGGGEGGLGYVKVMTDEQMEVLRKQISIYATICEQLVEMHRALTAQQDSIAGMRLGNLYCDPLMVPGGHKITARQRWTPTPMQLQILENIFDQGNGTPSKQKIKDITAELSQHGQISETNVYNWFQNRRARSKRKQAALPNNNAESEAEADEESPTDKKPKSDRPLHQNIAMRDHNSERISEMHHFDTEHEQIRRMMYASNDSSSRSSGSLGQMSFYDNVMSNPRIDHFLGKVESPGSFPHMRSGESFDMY
Assay: protein-binding microarray (RPBM); PBS, 2% BSA, 51.3 ng/ul salmon testes DNA, 50 uM zinc acetate, 200 nM TF, 25 C, 1 h; high values mean tight binding
Conditions: protein: recombinant; tags: N-terminal polyhistidine and DsRed monomer fusion (pET32a); label: CyDye5-dUTP incorporated in the synthesized complementary strand; 3' TTTTT single-stranded linker to array surface; dsDNA, one strand shown
How it was run: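 Binding signal here means per-feature fluorescence intensity in arbitrary units. The values were read on an Axon 4000B scanner after a custom Agilent array, double-stranded by primer extension with Cy5-dUTP, was incubated with 200 nM protein at 25 °C for 1 h in PBS with 2% BSA, salmon testes DNA and 50 µM zinc acetate, then washed. The proteins were transcription factors with an N-terminal polyhistidine tag and DsRed, expressed in E. coli BL21-CodonPlus and purified on Ni–NTA.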

Compared with “CGTTTCTTGATTCGATGGTTGATGGATTTTGGTTTGTGGACGGAGTCACCTAGTGCAG”, “GGCAATCAATTATTAATTGATTAATTCCATGAATAGCACACGGAGTCACCTAGTGCAG” is higher in binding signal: 4980 fluorescence intensity (a.u.) for the first, 64900 fluorescence intensity (a.u.) for the second.

First: ATCACCTAATCAATTGAATCCATCAATTCAAGTAGATTCACGGAGTCACCTAGTGCAG
Second: AAATATATTCAATTATTGATTTGATGAAACTAATTTCGTACGGAGTCACCTAGTGCAG
The binding signal of the first is lower: 9390 fluorescence intensity (a.u.) for the first, 23500 fluorescence intensity (a.u.) for the second.

First: ATTGATTTGATGAAACTAATTTACGGCACAATAGCAAATCCGGAGTCACCTAGTGCAG
Second: TTATGAAAATATATTTAATTATTGATTTGATGAAACTAATCGGAGTCACCTAGTGCAG
The binding signal of the first is higher: 57600 fluorescence intensity (a.u.) for the first, 5790 fluorescence intensity (a.u.) for the second.

Going from “GCACACATGATCAATCAATTAATAGATTAGGTAGGTACGGCGGAGTCACCTAGTGCAG” to “TATATATATATATATATATAGACACACACATCAACAACAACGGAGTCACCTAGTGCAG”, the binding signal falls from 51100 fluorescence intensity (a.u.) to 16000 fluorescence intensity (a.u.).

First: TTAATTGCTATGTTTTGACCAGTCAACGCATAGGTCGTTTCGGAGTCACCTAGTGCAG
Second: ATTGCACAGATTGTGACTAATTTGCGAGACGAATCTTTTACGGAGTCACCTAGTGCAG
The binding signal of the first is higher: 15500 fluorescence intensity (a.u.) for the first, 7340 fluorescence intensity (a.u.) for the second.

First: TTGGAATTTGGGGATTGGGAAGAGAGAAATCAGATTGGAACGGAGTCACCTAGTGCAG
Second: CGGAAGATTGGAATGGAAATCGGAGAGAGCAGGGGCGGTGCGGAGTCACCTAGTGCAG
The binding signal of the first is lower: 4300 fluorescence intensity (a.u.) for the first, 12800 fluorescence intensity (a.u.) for the second.

Going from “ATTAATTAGCTGCCCGCAGACAAGACCCGTGACTTTGGCCCGGAGTCACCTAGTGCAG” to “TATAATTAATTATTTGCTAGATTTCATTCATATGACAATTCGGAGTCACCTAGTGCAG”, the binding signal rises from 23800 fluorescence intensity (a.u.) to 54600 fluorescence intensity (a.u.).

Compared with “ATAATAATTAATATTTCATTAATTATATGCTAACGAGTTTCGGAGTCACCTAGTGCAG”, “TAGTACTCTCAATTAATTACAAACCACACCATCAAATTCTCGGAGTCACCTAGTGCAG” is lower in binding signal: 43400 fluorescence intensity (a.u.) for the first, 7020 fluorescence intensity (a.u.) for the second.

Compared with “GAAGATTTAATTGCAACAAATTTAATAGTGCAATCGGATCCGGAGTCACCTAGTGCAG”, “ATAATTAAAACTCAATTAATCACACGTTATTATCACATCGCGGAGTCACCTAGTGCAG” is lower in binding signal: 40800 fluorescence intensity (a.u.) for the first, 14200 fluorescence intensity (a.u.) for the second.

Compared with “TACAATTATGATTTGCCTTCAAATTTGCATTTTCATATTTCGGAGTCACCTAGTGCAG”, “AATTAACATCAATAACAAAGTGTTGTACTGTAATCATCTTCGGAGTCACCTAGTGCAG” is lower in binding signal: 13500 fluorescence intensity (a.u.) for the first, 4050 fluorescence intensity (a.u.) for the second.

Going from “AAAGATTGCCGAGTTTAATTGCAATCAATTACGGGAAGATCGGAGTCACCTAGTGCAG” to “GCTTAATTAACAATCAACATAACTACTAACTAGTGTTGTTCGGAGTCACCTAGTGCAG”, the binding signal rises from 52900 fluorescence intensity (a.u.) to 57300 fluorescence intensity (a.u.).

Compared with “GGTTAATCAATCAATCAGTTAATTACACAATTACTCACATCGGAGTCACCTAGTGCAG”, “TATTTAATTGCAACGAATACAATAGTTTAATCGGATTATACGGAGTCACCTAGTGCAG” is lower in binding signal: 57300 fluorescence intensity (a.u.) for the first, 9360 fluorescence intensity (a.u.) for the second.

Compared with “TACTATTAATCAATCACATATAATTAACAATTAGTGTGATCGGAGTCACCTAGTGCAG”, “AGATTAATTAGGCTTAATAGATTCGTCTACGTTTAATACTCGGAGTCACCTAGTGCAG” is lower in binding signal: 41200 fluorescence intensity (a.u.) for the first, 20900 fluorescence intensity (a.u.) for the second.

Compared with “GCCAAATTAGATGGAAAGTTGGTTATATAGGTGTTTATATCGGAGTCACCTAGTGCAG”, “AATTATACAATCAATCAAATACTGAAATTTAAAATTGGTACGGAGTCACCTAGTGCAG” is lower in binding signal: 29100 fluorescence intensity (a.u.) for the first, 15800 fluorescence intensity (a.u.) for the second.

Going from “CAAAAGAACAATTATTGATCAACTAATGTACACGTCCCAGCGGAGTCACCTAGTGCAG” to “AGCTGAAATTAAGAACAGACAGACATGATCACAGATCGAGCGGAGTCACCTAGTGCAG”, the binding signal falls from 13900 fluorescence intensity (a.u.) to 10100 fluorescence intensity (a.u.).

First: TGATGATTAGTCGATTACTGTTTTCCTATAGCCATCGTTACGGAGTCACCTAGTGCAG
Second: AGGAATATATATAATTTACAAATAACTAAAATTTGATATTCGGAGTCACCTAGTGCAG
The binding signal of the first is higher: 30100 fluorescence intensity (a.u.) for the first, 4110 fluorescence intensity (a.u.) for the second.

Going from “ATCTGTCACATTAGACATAAATAAAATATTTGCGAAATGTCGGAGTCACCTAGTGCAG” to “AAGTGTTTGTAATTACTAAAATTTTGACATGAATTCAAATCGGAGTCACCTAGTGCAG”, the binding signal rises from 3540 fluorescence intensity (a.u.) to 8700 fluorescence intensity (a.u.).

Compared with “ACTCAGTATACACTAATTAGCAATTATTACCGAAATTGTACGGAGTCACCTAGTGCAG”, “AAATCAATAATTAAATATAGTTTCATAATATATTTATCTTCGGAGTCACCTAGTGCAG” is lower in binding signal: 23400 fluorescence intensity (a.u.) for the first, 22700 fluorescence intensity (a.u.) for the second.

Compared with “CTTCTAATTTTGTTAATTGGGAAGACATCATAGAGTGGAACGGAGTCACCTAGTGCAG”, “GAGTAATTACTAATTAGCTGGTACACTCAATCCAGTACGGCGGAGTCACCTAGTGCAG” is lower in binding signal: 65400 fluorescence intensity (a.u.) for the first, 59000 fluorescence intensity (a.u.) for the second.

First: TTTAATTACTAATCAATTTCATACATTCATATAGTTTATTCGGAGTCACCTAGTGCAG
Second: TTGACCAATCAATTACTCACTGGTACGGAAAACACTATAGCGGAGTCACCTAGTGCAG
The binding signal of the first is higher: 55600 fluorescence intensity (a.u.) for the first, 23300 fluorescence intensity (a.u.) for the second.

Going from “GTTAATTTTGTTTAATTAATGGTGGAAGCAGCCATCATCACGGAGTCACCTAGTGCAG” to “CGATTTCTTGTTTAATTACTAATCAATTTCATACATTCATCGGAGTCACCTAGTGCAG”, the binding signal falls from 38200 fluorescence intensity (a.u.) to 13400 fluorescence intensity (a.u.).

First: GATTATGATTTGGAGAAAATTGCATCCATAAAACATTAATCGGAGTCACCTAGTGCAG
Second: CCATTAATTATGTTGGACATAATTAAGAGAATTTGCTAAACGGAGTCACCTAGTGCAG
The binding signal of the first is lower: 8000 fluorescence intensity (a.u.) for the first, 52300 fluorescence intensity (a.u.) for the second.

Compared with “TTTAATTTGTTCATTAAAGACCTAAGAGCTAATAAACGGACGGAGTCACCTAGTGCAG”, “TGGTATTTAATTATTTGTTAGAGTCATCATTGGTCTATAACGGAGTCACCTAGTGCAG” is lower in binding signal: 23100 fluorescence intensity (a.u.) for the first, 8940 fluorescence intensity (a.u.) for the second.
